# PubChem BioAssay AID1851 (National Center for Advancing Translational Sciences (NCATS), 2009)
# Several values for one entry are separate records, joined by “and”; a condition that tells them apart may be missing. Equal values may be shown once. About 4,000 (25%) of roughly 16,000 compounds were called active. About 26% were inconclusive and are not listed. Calls follow the shape of the dose curve; as a rule, active = well fitted curve in the direction sought with a large enough effect; inconclusive = small, poorly fitted or top-dose-only effect, or effect the other way; inactive = no such curve, though single readings can be large or run the other way. These entries were drawn from the full list.
# Target: Cytochrome P450 2C9 (Homo sapiens) (UniProt P11712)
# Assay: Cytochrome panel assay with activity outcomes
# Details: recombinant CYP, pro-luciferin dealkylation, luminescence, p450-cyp2c9; series mostly up to 57.1 µM
# % is scaled to controls: 0 for no effect and ±100 for the full control effect.
# Chain of Cytochrome P450 2C9 (Homo sapiens) (P11712 whole entry, looked up): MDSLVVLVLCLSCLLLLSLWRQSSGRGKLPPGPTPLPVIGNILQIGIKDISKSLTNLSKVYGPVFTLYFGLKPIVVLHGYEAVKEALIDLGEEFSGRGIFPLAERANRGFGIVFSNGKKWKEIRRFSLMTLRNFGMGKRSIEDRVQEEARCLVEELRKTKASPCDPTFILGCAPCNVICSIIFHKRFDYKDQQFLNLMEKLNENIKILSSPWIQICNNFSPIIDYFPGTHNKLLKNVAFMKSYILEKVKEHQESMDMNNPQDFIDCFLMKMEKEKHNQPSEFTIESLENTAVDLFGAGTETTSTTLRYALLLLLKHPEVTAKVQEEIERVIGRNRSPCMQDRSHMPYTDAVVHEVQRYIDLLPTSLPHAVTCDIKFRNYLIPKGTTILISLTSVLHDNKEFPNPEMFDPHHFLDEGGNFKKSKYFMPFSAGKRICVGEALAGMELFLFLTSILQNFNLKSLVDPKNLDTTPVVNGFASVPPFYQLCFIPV
SMILES,"activity, negative = inhibition",AC50
CCc1cccc(NC(=O)CN(C)S(=O)(=O)c2cnc[nH]2)c1,–,0.631 µM (active)
CC#C[C@@]1(O)CC[C@H]2[C@@H]3CCC4=CC(=O)CCC4=C3[C@H](c3ccc(N(C)C)cc3)C[C@]21C,–,3.98 µM (active)
COc1cccc(OC)c1C(=O)NC(=S)N1CCN(c2ccc(C(F)(F)F)cc2[N+](=O)[O-])CC1,–,0.355 µM (active)
COc1ccc(/C=N/NC(=O)c2cccc([N+](=O)[O-])c2)cc1OS(=O)(=O)c1ccc(C)cc1,–,0.891 µM (active)
COc1cc(C2C(=O)N(C3CCCC3)CC(=O)N2Cc2ccco2)ccc1OC(C)C (centres undefined),–,10 µM (active)
Cc1ccc(-n2c(C)cc(/C=C(\C#N)C(=O)NCC3CCCO3)c2C)cc1 (centres undefined),–,17.8 µM (active)
CCOc1cc2[nH]c(=O)n(CCCC(=O)NCc3ccc(OC)cc3)c(=O)c2cc1OCC,–,4.47 µM (active)
O=c1cc(N2CCCCC2)c(-c2ccccc2)nn1Cc1ccccc1Cl,–,20 µM (active)
Cn1cc(-c2nc3cnc(Oc4ccccc4)nc3n(CCC#N)c2=O)c2ccccc21,–,inactive
N[C@H](C(=O)O)[C@@H]1C[C@@H]1C(=O)O,–,inactive
CCNS(=O)(=O)c1ccc(NC(=O)c2cc(C(F)(F)F)nn2C)cc1,–,inactive
COc1ccccc1CCn1c(=O)c(-c2cn(C)c3ccccc23)nc2cncnc21,–,0.316 µM (active)
CCNc1ncc2nc(-c3cn(C)c4ccccc34)c(=O)n(CCC#N)c2n1,–,inactive
CC1=NN(c2ccccc2)C(=O)C1C(=O)c1ccc(Cl)cc1 (centres undefined),–,0.562 µM (active)
N#C[C@@H](N=Nc1ccccc1C(=O)O)C(N)=O,-3.32% [at 11.4 µM] (inactive),–
C/C(CCN1CCCc2nc(C)c(C)cc21)=N\OC[C@@H](O)[C@@H]1O[C@@H]2OC(C)(C)O[C@@H]2[C@H]1O,2.31% [at 11.4 µM] (inactive),–
Cc1ccc(CN(C(=O)c2cc3ccccc3oc2=O)C2CCS(=O)(=O)C2)cc1 (centres undefined),–,11.2 µM (active)
O=C=Nc1ccc(Cc2ccc(N=C=O)cc2)cc1 (tested in a mixture with another compound),2.55% [at 11.4 µM] (inactive),–
Cc1cccc(CNc2nc(-c3cccnc3)nc3ccccc23)c1,-13% [at 2.29 µM] (inactive),–
Cn1c(=O)n(C)c2cc(S(=O)(=O)O)ccc21,–,inactive
N[C@@H](Cc1c[nH]c2ccc([N+](=O)[O-])cc12)C(=O)O,9.84% [at 11.4 µM] (inactive),–
CO[C@@H]1COC(=O)C/C=C\[C@H](C)[C@@H](NS(=O)(=O)c2ccc(C)cc2)COC(=O)C/C=C\[C@@H]1C,-12.8% [at 11.4 µM] (inactive) and 11% [at 11.4 µM] (inactive),–
Cc1ccc(NC(=O)c2cc(Cl)nc3ccccc23)cc1,–,inactive

SMILES,"activity, negative = inhibition",AC50
O=C(O)[C@@H](O)[C@@H](O)[C@@H](O[C@H]1O[C@@H](CO)[C@@H](O)[C@@H](O)[C@@H]1O)[C@@H](O)CO,–,inactive
Cc1ccc(NC(=O)NCCCc2ccccc2)cc1,–,11.2 µM (active)
CC1CCN(c2ccc(S(=O)(=O)Nc3cc(C(=O)O)cc(C(=O)O)c3)cc2[N+](=O)[O-])CC1,–,14.1 µM (active)
Cc1cc(C)c(O)c(Cc2cccc(Cc3cc(C)cc(C)c3O)c2O)c1,11.7% [at 11.4 µM] (inactive),–
Cc1ccc(NS(=O)(=O)c2cc(C(=O)NCc3ccccn3)ccc2Cl)cc1,–,17.8 µM (active)
C[N+](C)(N)CCC[N+](C)(C)N,15.9% [at 11.4 µM] (inactive),–
O=C1NC(c2cccc([N+](=O)[O-])c2)=CCN1c1ccccc1O,–,1 µM (active)
O=C(Nc1cccc(F)c1)N1CCCC2(CCNCC2)C1,–,inactive
CN(C)CCCN1c2ccccc2Sc2ccc3ccccc3c21,-11.1% [at 11.4 µM] (inactive),–
COc1cc(=O)n(C)c2c(OC[C@@H](O)C(C)(C)O)cccc12,–,inactive
Cc1ccc2c(c1)N(CCC(=O)NCc1cccnc1)C(=O)CO2,–,14.1 µM (active)
CN1CCN(c2ccncc2S(=O)(=O)N2CCN(C)CC2)CC1,14.6% [at 11.4 µM] (inactive),–
CC(=O)Nc1cccc(C(=O)OC(C(=O)c2ccc(C)c(C)c2)c2ccccc2)c1 (centres undefined),–,3.98 µM (active)
COc1ccc(CCNC[C@H](O)c2ccc(O)cc2)cc1OC,–,inactive
Cc1cnc(C(=O)OCC(=O)NC(C)C)cn1,–,inactive
C[C@@](N)(Cc1ccc(O)c(O)c1)C(=O)O,–,inactive
N#C/C(=C\c1ccc(O)c(O)c1)C(=O)NCCc1ccccc1,–,inactive
CC(C)C[C@H](NC(=O)[C@@H](O)[C@@H](N)Cc1ccccc1)C(=O)O,–,inactive
N#Cc1cccc(-c2nc3cnc(N4CCOCC4)nc3n(C[C@H]3CCCO3)c2=O)c1,–,inactive
CCN1C(=O)/C(=C2\SC(=S)N(CCCOC)C2=O)c2ccccc21,–,0.794 µM (active)
Cn1c(=O)cc(SCC(=O)NCCCN2CCOCC2)c2ccc(Cl)cc21,–,inactive
Cc1ccc(NC(=O)CN2C(=O)S/C(=C\c3cccn3C)C2=O)cc1,–,inactive
CNCCc1ccccn1,–,inactive

SMILES,"activity, negative = inhibition",AC50
O=C(OC(C(=O)NC1CCCC1)c1ccncc1)C1=Cc2ccccc2OC1 (centres undefined),–,2.82 µM (active)
CC(C)NC[C@H](O)c1cc(O)cc(O)c1,–,inactive
CC(=O)Nc1ccc(-c2cc(C(=O)O)c3cc4ccccc4cc3n2)cc1,4.42% [at 11.4 µM] (inactive),–
NCC(=O)Nc1ccccc1,17% [at 11.4 µM] (inactive),–
C/C(CCc1ccc2c(c1)OCO2)=N\N=C1\NC(=O)CC(C(=O)Nc2ccccc2)S1 (centres undefined),–,7.94 µM (active)
COc1ccc(-n2c(-c3ccccc3)nc(=S)c3c2CCCC3)cc1,–,inactive
Clc1ccccc1-c1nc(-c2ccncc2)no1,-19.4% [at 11.4 µM] (inactive),–
COc1ccc2cc3[n+](cc2c1OC)CCc1cc2c(cc1-3)OCO2,3.73% [at 25.6 µM] (inactive),–
COc1ccc(C2Nc3ccccc3C(=O)N2Cc2ccco2)cc1COc1ccc([N+](=O)[O-])cc1 (centres undefined),–,0.178 µM (active)
O=C(O)[C@@H]1Cc2c([nH]c3ccccc23)[C@@H](CCCCO)N1,-6.46% [at 11.4 µM] (inactive),–
CS(=O)(=O)N1CCC2(CCCN(c3ccccn3)C2)CC1,–,inactive
CC[N+](C)(CC)CCOC(=O)C1c2ccccc2Oc2ccccc21,–,inactive
CCOc1cc(CN2CCN(c3ccc(C(C)=O)cc3)CC2)ccc1OC,–,inactive
Cc1ccc(C(=O)Nc2c(C#N)c(C)c(C)n2Cc2ccccc2)cc1,–,3.55 µM (active)
Cc1nn(-c2ccc(F)cc2)c(C)c1NS(=O)(=O)c1ccc2ccccc2c1,–,12.6 µM (active)
CCCn1c(=O)c2[nH]c(C3CCCC3)nc2n(CCC)c1=O,–,inactive
COc1ccc(-n2c(=O)c(C)nc3cnc(Oc4ccccc4)nc32)cc1,–,inactive
O=c1c(-c2ccccc2)nc2cnc(Oc3cccc(Cl)c3)nc2n1C1CC1,–,0.251 µM (active)
Cc1nc2cnc(N3CCNCC3)nc2n(-c2ccccc2)c1=O,–,inactive
Cc1cc2cc3c(C)cc(=O)oc3c(C)c2o1,-0.447% [at 25.6 µM] (inactive),–
COc1cc2nc(N3CCN(C(=O)c4ccco4)CC3)nc(N)c2cc1OC,–,inactive
COc1cccc(Nc2ncc3nc(CCc4ccccc4)c(=O)n(CCC#N)c3n2)c1,–,inactive
Cc1ccc(S(=O)(=O)N[C@H](C(=O)N2CCC(C(=O)NCC(=O)O)CC2)C(C)C)cc1,–,inactive

SMILES,"activity, negative = inhibition",AC50
COc1ccc(CC(=O)NCc2ccccn2)cc1OC,–,inactive
COc1ncc2nc(-c3cc(F)cc(F)c3)c(=O)n(CCC#N)c2n1,–,inactive
O=c1cnc2cnc(Oc3cccc(Cl)c3)nc2n1Cc1ccc(F)cc1,–,7.94 µM (active)
Cc1ccc(N(C(=O)c2csnn2)C(C(=O)NC(C)(C)C)c2cccs2)cc1 (centres undefined),–,inactive
Cc1ccccc1-c1cc(NCc2ccccc2)ncn1,-15.2% [at 2.29 µM] (inactive),–
Cc1cc([N+](=O)[O-])ccc1NCc1ccccc1,–,3.55 µM (active)
O=C1c2ccccc2N[C@H](c2cc(Cl)cc(Cl)c2O)N1CCc1ccccn1,–,3.16 µM (active)
c1ccc(-c2nc(CSc3n[nH]c(-c4cccs4)n3)cs2)cc1,–,20 µM (active)
COc1ccccc1CC(=O)Nc1cc2oc3ccccc3c2cc1OC,–,3.98 µM (active)
O=C(C[C@@H]1C=Cc2ccccc2N1C(=O)c1ccccc1)c1ccccc1,–,2.51 µM (active)
COc1cccc(C=NC=Nc2cccc(OC)c2)c1,–,inactive
c1ccc(C(c2ccccc2)N2CCCC3(CCNCC3)C2)cc1,–,inactive
CCn1c2ccccc2c2cnc(N=CN(C)C)c(C#N)c21,–,14.1 µM (active)
Cc1ccc2nc(N/N=C\c3cccc(C)n3)cc(C)c2c1,7.2% [at 11.4 µM] (inactive),–
Cc1cc(C)cc(-n2c(O)c(C=NC3CCS(=O)(=O)C3)c3ccccc3c2=O)c1 (centres undefined),–,4.47 µM (active)
COC(=O)N1CCC2(CCCN(Cc3ccccc3OC)C2)CC1,–,inactive
CO[C@H]1COC(=O)C/C=C\[C@@H](C)COC(=O)[C@@H](CCSC)NC(=O)C/C=C\[C@@H]1C,-2.93% [at 11.4 µM] (inactive) and 12.5% [at 11.4 µM] (inactive),–
Cc1nn2c(C)nc3sc4c(c3c2nc1=O)CC(C)(C)OC4,–,inactive
Cc1cnc(CNc2ncncc2-c2ccccc2C)cn1,3.37% [at 2.29 µM] (inactive),–
Cc1ccc(Oc2ccccc2/C=C2\SC(=O)N(C)C2=O)cc1,–,10 µM (active)
